Experimental data as given in PubChem BioAssay.
Calls of active or inactive are those of the source.

Experiments:
[1] = system: PRMT1 (protein arginine N-methyltransferase 1); experiment: small molecules binding arginine methyltransferase PRMT1 – biochemical, small-molecule microarray, 635 nm fluorescence, primary screen (AID 1088); details: higher = more signal;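 further: binding of Prmt1 protein to compounds spotted on small-molecule microarray slides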
[2] = growth effects on S. cerevisiae YJM789 – YJM789 clinical isolate, OD600, 24 h, basal, primary screen (AID 1089); details: higher = more signal, called active from +8 up or from −8 down;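 further: growth of clinical yeast isolate S. cerevisiae YJM 789 seeded 1000 cells per well; test concentration not given here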
[3] = S. pombe growth modifiers, basal conditions – strain 972, OD600, 24 h, no modulator, primary screen (AID 1090);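 further: basal condition with compound alone and no growth modifier present; test concentration not given here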; details: S. pombe 972 growth, higher = more signal, called active from +8 up or from −8 down
[4] = budding yeast growth modifiers under rapamycin – strain BY4716, OD600, 96 h, primary screen (AID 1091); further: test concentration not given here; details: S. cerevisiae BY4716 + rapamycin, higher = more signal, called active from +8 up or from −8 down
[5] = biological target: Torsin-1A-interacting protein 2 (Homo sapiens) (UniProt Q8NFQ8); experiment: small molecules binding lysate-expressed LULL1 – cell lysate, human LULL1 lysate, 635/667 nm fluorescence, primary screen (AID 1092); details: small-molecule microarray, hLULL1 lysate binding, 635 nm fluorescence; higher = more signal;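 further: probe is lysate of COS7 cells overexpressing human LULL1; score merges per-feature 667 nm fluorescence with signal-to-noise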
Chain of Torsin-1A-interacting protein 2 (Homo sapiens) (Q8NFQ8 whole entry, looked up): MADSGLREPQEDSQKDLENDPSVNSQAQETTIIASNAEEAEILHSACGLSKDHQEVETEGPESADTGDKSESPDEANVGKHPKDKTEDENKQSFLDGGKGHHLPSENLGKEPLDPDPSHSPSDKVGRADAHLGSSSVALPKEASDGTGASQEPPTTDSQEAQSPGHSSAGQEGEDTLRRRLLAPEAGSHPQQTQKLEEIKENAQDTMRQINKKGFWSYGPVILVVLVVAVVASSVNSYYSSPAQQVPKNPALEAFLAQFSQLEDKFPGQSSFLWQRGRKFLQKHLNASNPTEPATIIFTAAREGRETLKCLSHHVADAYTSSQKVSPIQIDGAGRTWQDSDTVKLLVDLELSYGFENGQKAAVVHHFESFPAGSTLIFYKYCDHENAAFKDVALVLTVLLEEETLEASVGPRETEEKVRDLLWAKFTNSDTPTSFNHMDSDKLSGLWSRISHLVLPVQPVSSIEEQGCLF

[6] = optical density change of DRC41 E. coli – strain DRC41, OD650, 24 h, E. coli filamentation project, primary screen (AID 1093);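 further: MC1000 strain lacking acrAB efflux and sulA so SOS filamentation is blocked; test concentration not given here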; details: E. coli DRC41 growth, higher = more signal, called active from +8 up or from −8 down
[7] = probe aLefty2 binding to arrayed compounds – biochemical, biotinylated probe, 635/667 nm fluorescence, primary screen (AID 1094); details: small-molecule microarray, higher = more signal;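 further: score merges spot fluorescence near 667 nm with spot signal-to-noise ratio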
[8] = system: Noggin (protein binding on small-molecule microarray); experiment: small molecules binding Noggin protein – biochemical, 635/667 nm fluorescence, primary screen (AID 1095); details: 635 nm fluorescence, higher = more signal;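 further: score merges 667 nm feature fluorescence with signal to noise over triplicate slides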
[9] = biological target: Neurogenic locus notch homolog protein 3 (Homo sapiens) (UniProt Q9UM47); experiment: small molecules binding NOTCH3 protein – biochemical, 635/667 nm fluorescence, primary screen (AID 1096); details: small-molecule microarray, 635 nm fluorescence, higher = more signal
Chain of Neurogenic locus notch homolog protein 3 (Homo sapiens) (Q9UM47 whole entry, looked up): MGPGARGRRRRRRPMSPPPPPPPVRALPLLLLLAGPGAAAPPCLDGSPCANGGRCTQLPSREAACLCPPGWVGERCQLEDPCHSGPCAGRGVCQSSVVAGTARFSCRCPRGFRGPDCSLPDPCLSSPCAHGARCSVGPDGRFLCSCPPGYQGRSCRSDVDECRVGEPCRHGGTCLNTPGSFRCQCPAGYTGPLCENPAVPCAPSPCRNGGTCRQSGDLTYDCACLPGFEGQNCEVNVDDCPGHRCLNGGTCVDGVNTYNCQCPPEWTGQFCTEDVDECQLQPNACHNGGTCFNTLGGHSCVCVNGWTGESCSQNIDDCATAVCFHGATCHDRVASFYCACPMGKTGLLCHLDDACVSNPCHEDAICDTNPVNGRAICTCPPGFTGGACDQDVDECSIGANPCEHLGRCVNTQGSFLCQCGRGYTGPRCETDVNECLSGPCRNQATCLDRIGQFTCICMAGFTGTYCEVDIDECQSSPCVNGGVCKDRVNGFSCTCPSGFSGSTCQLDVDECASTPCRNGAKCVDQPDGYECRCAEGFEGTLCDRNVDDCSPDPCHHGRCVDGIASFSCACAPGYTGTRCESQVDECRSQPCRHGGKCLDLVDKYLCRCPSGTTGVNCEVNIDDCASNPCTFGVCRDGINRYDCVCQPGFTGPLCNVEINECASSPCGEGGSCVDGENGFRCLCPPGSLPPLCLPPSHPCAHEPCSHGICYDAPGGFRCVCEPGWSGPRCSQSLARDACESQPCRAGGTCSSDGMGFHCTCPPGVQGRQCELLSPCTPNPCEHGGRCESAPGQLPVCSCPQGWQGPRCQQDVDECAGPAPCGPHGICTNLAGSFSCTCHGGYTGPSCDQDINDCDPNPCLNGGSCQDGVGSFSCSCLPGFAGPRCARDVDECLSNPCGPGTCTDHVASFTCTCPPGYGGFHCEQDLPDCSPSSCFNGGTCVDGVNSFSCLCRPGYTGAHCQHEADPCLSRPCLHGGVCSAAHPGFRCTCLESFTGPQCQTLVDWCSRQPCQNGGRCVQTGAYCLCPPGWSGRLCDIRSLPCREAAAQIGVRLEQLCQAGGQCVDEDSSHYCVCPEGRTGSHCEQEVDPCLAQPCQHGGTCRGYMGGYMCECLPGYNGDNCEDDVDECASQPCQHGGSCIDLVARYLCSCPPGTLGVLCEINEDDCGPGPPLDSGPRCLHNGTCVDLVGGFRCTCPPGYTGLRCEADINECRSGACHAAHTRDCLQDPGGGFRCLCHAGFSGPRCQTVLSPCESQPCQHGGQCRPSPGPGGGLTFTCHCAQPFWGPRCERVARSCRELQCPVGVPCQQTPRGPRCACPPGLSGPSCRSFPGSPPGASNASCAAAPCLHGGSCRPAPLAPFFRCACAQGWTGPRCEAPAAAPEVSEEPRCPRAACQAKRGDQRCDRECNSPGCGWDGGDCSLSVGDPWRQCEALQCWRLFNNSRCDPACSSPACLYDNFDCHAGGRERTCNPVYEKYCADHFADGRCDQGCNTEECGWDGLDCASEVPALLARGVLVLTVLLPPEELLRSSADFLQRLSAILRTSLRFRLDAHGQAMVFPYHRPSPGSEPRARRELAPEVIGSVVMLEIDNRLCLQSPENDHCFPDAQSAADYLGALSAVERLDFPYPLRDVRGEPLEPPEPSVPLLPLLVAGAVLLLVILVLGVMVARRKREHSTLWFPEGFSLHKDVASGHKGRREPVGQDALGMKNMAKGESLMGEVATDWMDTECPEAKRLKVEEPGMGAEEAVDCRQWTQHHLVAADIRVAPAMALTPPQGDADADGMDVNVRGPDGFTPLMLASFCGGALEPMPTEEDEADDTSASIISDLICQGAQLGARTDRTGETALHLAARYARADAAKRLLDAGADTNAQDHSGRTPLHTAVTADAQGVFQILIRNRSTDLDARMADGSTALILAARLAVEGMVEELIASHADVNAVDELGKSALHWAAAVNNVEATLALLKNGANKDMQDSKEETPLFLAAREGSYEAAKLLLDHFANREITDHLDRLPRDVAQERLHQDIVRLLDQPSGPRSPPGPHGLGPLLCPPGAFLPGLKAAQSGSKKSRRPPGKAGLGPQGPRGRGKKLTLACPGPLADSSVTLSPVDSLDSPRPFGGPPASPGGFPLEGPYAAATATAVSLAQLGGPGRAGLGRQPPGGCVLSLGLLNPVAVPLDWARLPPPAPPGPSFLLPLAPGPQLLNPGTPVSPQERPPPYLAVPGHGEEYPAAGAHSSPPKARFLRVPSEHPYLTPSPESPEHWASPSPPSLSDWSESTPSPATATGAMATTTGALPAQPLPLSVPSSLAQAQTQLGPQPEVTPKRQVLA

[10] = probe aEGFR binding to arrayed compounds – biochemical, biotinylated probe, 635/667 nm fluorescence, primary screen (AID 1097); details: small-molecule microarray, higher = more signal;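 further: probe is a biotinylated anti-EGFR antibody binding compounds printed on slides; score combines fluorescence near 667 nm and signal to noise of each spot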
[11] = system: Plasmodium falciparum Sir2 (PF13_0152, Sir2A); experiment: Plasmodium falciparum Sir2A binding compounds – biochemical, small-molecule microarray, 635 nm fluorescence, primary screen (AID 1098); details: fluorescence 635 nm, higher = more signal;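 further: score merges spot fluorescence intensity with its signal-to-noise ratio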
[12] = probe aDKK1 binding to arrayed compounds – biochemical, biotinylated probe, 635/667 nm fluorescence, primary screen (AID 1099); details: small-molecule microarray, higher = more signal;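 further: score merges 667nm spot fluorescence with signal to noise across triplicate slides; reference of the scale not given here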
[13] = probe aCHRDL2 binding to arrayed compounds – biochemical, biotinylated probe, 635/667 nm fluorescence, primary screen (AID 1100); details: small-molecule microarray, higher = more signal
[14] = change in splice reporter luminescence, either direction, cell-based, HEK293, spliceosome inhibition project, primary screen (AID 1101); details: HEK293 splicing luciferase reporter, 24 h, higher = more signal, called active from +8 up or from −8 down;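 further: HEK293 cells carrying a splicing-competent luciferase reporter gene; test concentration not given here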
[15] = biological target: Fibroblast growth factor 10 (Homo sapiens) (UniProt O15520); experiment: compounds binding fibroblast growth factor 10 – biochemical, small-molecule microarray, 635 nm fluorescence, primary screen (AID 1102); details: FGF10 binding, fluorescence 635 nm, higher = more signal
Chain of Fibroblast growth factor 10 (Homo sapiens) (O15520 whole entry, looked up): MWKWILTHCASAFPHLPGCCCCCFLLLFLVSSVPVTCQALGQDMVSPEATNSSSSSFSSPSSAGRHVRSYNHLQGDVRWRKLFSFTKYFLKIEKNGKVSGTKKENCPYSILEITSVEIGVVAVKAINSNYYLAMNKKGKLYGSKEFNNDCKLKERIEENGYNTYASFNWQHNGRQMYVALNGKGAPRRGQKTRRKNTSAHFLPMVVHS

[16] = system: glycogen synthase kinase-3 (GSK3A per assay name; protocol says GSK3B); experiment: compounds binding glycogen synthase kinase-3 – biochemical, small-molecule microarray, 635 nm fluorescence, GSK3A, primary screen (AID 1103); details: fluorescence 635 nm, higher = more signal; further: the record names both GSK3A and GSK3B
[17] = biological target: Epidermal growth factor receptor (Homo sapiens) (UniProt P00533); experiment: compounds binding epidermal growth factor receptor – biochemical, small-molecule microarray, 635 nm fluorescence, primary screen (AID 1104); details: EGFR binding, higher = more signal;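 further: score merges 667 nm emission intensity with spot signal to noise over triplicate slides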
Chain of Epidermal growth factor receptor (Homo sapiens) (P00533 whole entry, looked up): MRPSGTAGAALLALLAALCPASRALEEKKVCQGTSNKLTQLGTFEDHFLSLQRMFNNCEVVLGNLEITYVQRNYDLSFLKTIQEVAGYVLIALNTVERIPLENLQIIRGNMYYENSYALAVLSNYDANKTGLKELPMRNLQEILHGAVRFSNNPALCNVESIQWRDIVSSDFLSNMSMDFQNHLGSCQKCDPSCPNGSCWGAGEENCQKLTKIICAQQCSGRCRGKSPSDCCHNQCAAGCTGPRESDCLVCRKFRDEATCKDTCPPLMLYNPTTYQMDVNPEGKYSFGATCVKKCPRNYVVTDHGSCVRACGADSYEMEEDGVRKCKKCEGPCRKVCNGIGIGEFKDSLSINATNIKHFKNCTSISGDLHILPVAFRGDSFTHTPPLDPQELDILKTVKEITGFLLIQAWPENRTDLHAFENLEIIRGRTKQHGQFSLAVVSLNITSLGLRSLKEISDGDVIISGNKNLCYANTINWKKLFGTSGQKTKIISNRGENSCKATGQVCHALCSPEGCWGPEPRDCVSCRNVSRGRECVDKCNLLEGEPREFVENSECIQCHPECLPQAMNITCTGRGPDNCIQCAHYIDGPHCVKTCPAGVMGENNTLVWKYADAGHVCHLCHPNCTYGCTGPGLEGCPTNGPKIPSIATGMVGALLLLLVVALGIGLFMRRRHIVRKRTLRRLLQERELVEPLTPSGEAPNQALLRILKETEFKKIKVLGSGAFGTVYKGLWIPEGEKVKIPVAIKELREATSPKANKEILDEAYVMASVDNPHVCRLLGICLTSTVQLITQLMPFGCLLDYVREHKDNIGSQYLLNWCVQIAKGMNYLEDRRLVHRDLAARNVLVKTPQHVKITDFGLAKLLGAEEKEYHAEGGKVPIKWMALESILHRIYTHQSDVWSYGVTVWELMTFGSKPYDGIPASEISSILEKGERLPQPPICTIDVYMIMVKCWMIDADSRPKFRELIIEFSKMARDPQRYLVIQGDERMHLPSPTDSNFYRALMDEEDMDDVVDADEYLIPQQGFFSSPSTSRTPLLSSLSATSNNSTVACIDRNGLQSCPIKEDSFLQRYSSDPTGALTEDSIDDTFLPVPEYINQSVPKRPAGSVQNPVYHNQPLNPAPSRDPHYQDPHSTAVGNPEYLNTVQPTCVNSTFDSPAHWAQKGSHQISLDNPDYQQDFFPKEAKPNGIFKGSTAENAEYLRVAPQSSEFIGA

[18] = biological target: Follistatin-related protein 3 (Homo sapiens) (UniProt O95633); experiment: compounds binding follistatin-related protein 3 – biochemical, small-molecule microarray, 635 nm fluorescence, primary screen (AID 1105); details: FSTL3 binding, higher = more signal;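 further: score merges emission near 667 nm and signal to noise per printed spot across three slides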
Chain of Follistatin-related protein 3 (Homo sapiens) (O95633 whole entry, looked up): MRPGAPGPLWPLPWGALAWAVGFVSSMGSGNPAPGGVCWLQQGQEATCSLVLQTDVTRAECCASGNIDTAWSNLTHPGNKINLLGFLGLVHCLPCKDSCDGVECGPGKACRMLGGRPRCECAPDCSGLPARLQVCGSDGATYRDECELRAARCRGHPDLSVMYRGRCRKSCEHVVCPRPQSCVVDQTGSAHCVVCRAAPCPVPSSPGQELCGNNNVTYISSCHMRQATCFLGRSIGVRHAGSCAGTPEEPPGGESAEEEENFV

[19] = biological target: Dickkopf-related protein 1 (Homo sapiens) (UniProt O94907); experiment: small molecules binding DKK1 protein – biochemical, small-molecule microarray, 635 nm fluorescence scan, primary screen (AID 1106); details: higher = more signal;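 further: score merges emission near 667 nm with signal to noise over three replicate slides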
Chain of Dickkopf-related protein 1 (Homo sapiens) (O94907 whole entry, looked up): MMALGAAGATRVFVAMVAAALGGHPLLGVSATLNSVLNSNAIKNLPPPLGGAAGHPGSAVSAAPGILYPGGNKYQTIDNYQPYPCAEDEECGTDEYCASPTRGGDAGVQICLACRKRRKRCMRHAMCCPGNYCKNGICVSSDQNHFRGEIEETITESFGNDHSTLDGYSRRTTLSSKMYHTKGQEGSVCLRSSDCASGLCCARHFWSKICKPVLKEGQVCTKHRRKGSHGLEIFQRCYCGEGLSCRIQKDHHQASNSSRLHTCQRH

[20] = system: Inhibin beta A chain (activin A); experiment: small molecules binding activin A – biochemical, small-molecule microarray, 635 nm fluorescence scan, primary screen (AID 1107); details: INHBA, higher = more signal;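 further: mouse activin A protein probed at 4.33 µg/mL on printed slides; score merges bound-protein fluorescence near 667 nm with spot signal-to-noise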

| Structure (SMILES) | composite z-score [1] | z-score [2] | z-score [3] | z-score [4] | composite z-score [5] | z-score [6] | composite z-score [7] | composite z-score [8] | composite z-score [9] | composite z-score [10] | composite z-score [11] | composite z-score [12] | composite z-score [13] | z-score [14] | composite z-score [15] | composite z-score [16] | composite z-score [17] | composite z-score [18] | composite z-score [19] | composite z-score [20] |
| --- | --- | --- | --- | --- | --- | --- | --- | --- | --- | --- | --- | --- | --- | --- | --- | --- | --- | --- | --- | --- |
| CCCCC#C[C@@H]1C=C[C@H](OC(C)=O)[C@@H](COC(C)=O)O1 | 0.59 | 0.248 (inactive) | -3.45 (inactive) | -1.25 (inactive) | 0.456 | 0.325 (inactive) | -0.116 | 0.216 | 0.848 | 0.0251 | 0.483 | -0.228 | -0.595 | 1.07 (inactive) | 0.46 | 0.244 | 0.137 | 0.44 | 0.124 | 0.589 |
| CO[C@H]1COC(=O)CC=C[C@H](C)[C@@H](OC)COC(=O)[C@@H](C)NC(=O)CC=C[C@@H]1C | 1.53 | -1.02 (inactive) | 0.0386 (inactive) | -1.67 (inactive) | -1.92 | -0.804 (inactive) | -0.148 | 1.54 | 0.0946 | -0.0727 | 1.23 | -0.377 | -1.17 | -0.653 (inactive) | 0.447 | 0.597 | 1.27 | 1.44 | 1.49 | 1.52 |
| O=C1C2=CC[C@H]3C(=O)N(c4cccc(Oc5ccccc5)c4)C(=O)[C@H]3[C@H]2[C@H](O)[C@@H]2O[C@H]12 | 0.435 | 0.135 (inactive) | -0.974 (inactive) | -0.147 (inactive) | -0.122 | -0.425 (inactive) | -0.139 | 0.744 | 0.92 | -0.0219 | 0.237 | -0.372 | -0.37 | 14.7 (active) | 0.635 | 0.393 | 0.299 | 0.666 | 0.655 | -0.0639 |
| COc1ccc(COC(=O)NN=C2C[C@@H](O)[C@@H](O)[C@@H]3[C@@H]4C(=O)N(c5cccc(Oc6ccccc6)c5)C(=O)[C@@H]4CC[C@@H]23)cc1 | -0.184 | 1.15 (inactive) | 0.897 (inactive) | 0.752 (inactive) | 0.624 | 0.301 (inactive) | 0.162 | -0.516 | -0.732 | -0.0953 | -0.0785 | 0.557 | 1.28 | -0.161 (inactive) | -0.518 | -1.2 | -0.322 | -1.07 | -0.89 | 0.247 |
| COC(=O)[C@@H]1CC[C@H](C)[C@@H](c2ccc(C)cc2)N1C(=O)c1ccc(C=NO[C@H](C)c2cn([C@H](CO)Cc3ccccc3)nn2)cc1 | 1.04 | 0.149 (inactive) | 0.0048 (inactive) | 0.619 (inactive) | 0.6 | -0.551 (inactive) | 0.0943 | 1.19 | 1.05 | 0.119 | 0.652 | 0.178 | 0.115 | -0.178 (inactive) | 0.694 | 0.835 | 0.551 | 1.05 | 0.81 | 0.135 |
| C[C@@H](c1ccccc1)N1C(=O)[C@H]2[C@H]3[C@H](O)[C@H](O)CC(=NO[C@@H]4O[C@H](CO)[C@@H](O)[C@H](O)[C@H]4O)[C@@H]3CC[C@H]2C1=O | 0.0967 | 0.114 (inactive) | 0.149 (inactive) | -0.967 (inactive) | 0.652 | 0.345 (inactive) | -0.126 | 0.111 | 0.372 | 0.0271 | 0.256 | -0.193 | -0.62 | 0.119 (inactive) | 0.305 | 0.495 | 0.586 | 0.579 | 0.393 | 0.0868 |
| CO[C@H]1COC(=O)[C@@H](C)COC(=O)[C@H](COCc2ccccc2)NC(=O)CC=C[C@H]1C | 0.409 | 0.0827 (inactive) | -0.704 (inactive) | 0.007 (inactive) | -1.28 | 0.456 (inactive) | -0.128 | 0.98 | -0.944 | -0.196 | 0.641 | -0.492 | -0.828 | 0.104 (inactive) | 0.121 | -0.523 | 0.039 | 0.678 | 0.705 | 2.01 |
| COc1ccc(O[C@H]2C=C[C@@H](c3ccccc3)O[C@@H]2CON=CC[C@@H]2C=C[C@H](OC(C)=O)[C@@H](COC(C)=O)O2)cc1 | 0.15 | 0.507 (inactive) | 0.722 (inactive) | 0.721 (inactive) | 0.22 | 0.363 (inactive) | -0.107 | 0.691 | -0.22 | -0.0267 | 0.277 | -0.229 | 0.0216 | 0.731 (inactive) | -0.0104 | -0.603 | 0.238 | 0.128 | 0.105 | 0.606 |
| COc1ccc(O[C@@H]2[C@H](O)CO[C@@H]2C=Cc2ccccc2)cc1 | 0.123 | -0.565 (inactive) | -1.51 (inactive) | 0.0945 (inactive) | 0.11 | 0.0038 (inactive) | -0.238 | 0.135 | 0.0877 | -0.163 | 0.638 | -0.228 | -0.256 | -1.63 (inactive) | -0.0055 | -0.0208 | -0.169 | 0.367 | 0.148 | 0.448 |
| CC(C)CON=C1[C@H]2CCn3c(=O)n(Cc4cc5c(cc4Cl)OCO5)c(=O)n3[C@H]2[C@H](O)[C@@H]2O[C@H]12 | -0.149 | 0.534 (inactive) | -0.129 (inactive) | 0.296 (inactive) | 0.299 | 0.0007 (inactive) | -0.0936 | 0.607 | 0.573 | -0.0139 | 0.241 | -0.304 | -0.641 | -0.756 (inactive) | 0.533 | 0.589 | 0.483 | 0.554 | 0.484 | 0.233 |
